Among the data in PubChem BioAssay (EPA / NIEHS) are outcome and AC50 values, retold here.

Active and inactive are the calls of the source. Rule for the calls: active = hit-call score of the fitted dose curve at least 0.9, where 1 is the maximum; inactive = score below 0.9.

A short description of the assay: ATG_CMV_CIS: Attagene CIS-FACTORIAL HepG2 Assay for human CMV (Internal Marker) (AID 2282928).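 Note: endpoint acts as a background internal control marker rather than a target.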 Conditions: HepG2 CMV promoter reporter, transcription factor profiling; actives raise or lower the signal. As for the experimental part: ATG_CIS is a cell-based, multiplexed-readout assay that uses HepG2, a human liver cell line, with measurements taken at 24 hours after chemical dosing in a 24-well plate.ATG_CMV_CIS is one of 52 assay component(s) measured or calculated from the ATG_CIS assay. It is designed to make measurements of mRNA induction, a form of inducible reporter, as detected with fluorescence intensity signals by Reverse transcription polymerase chain reaction (RT-PCR) and Capillary electrophoresis technology.Data from the assay component ATG_CMV_CIS was analyzed into 1 assay endpoint. This assay endpoint, ATG_CMV_CIS, was analyzed with bidirectional fitting relative to DMSO as the negative control and baseline of activity. Using a type of inducible reporter, measures of mRNA for gain or loss-of-signal activity can be used to understand the background control at the transcription factor-level as they relate to the gene . Furthermore, this assay endpoint can be referred to as a secondary readout, because this assay has produced multiple assay endpoints where this one serves a background control function. To generalize the intended target to other relatable targets, this assay endpoint is annotated to the background measurement intended target family, where the subfamily is internal marker.
Human liver HepG2 cells are transiently transfected with multiple reporter transcription units (MRTUs) in 6-well plates using FuGene 6 reagent (Roche; 3 ml FuGene/1 mg DNA). The MRTU constructs are regulated by a cis-regulating element (promoter). […] A major difference between the CIS and TRANS system is that in CIS activities of endogenous TFs are measured, whereas the TRANS assay evaluates changes in activities of exogenous, chimeric NR-Gal4 proteins. […] At the end of 24 hour incubation, total RNA was isolated using TriZol reagent (Invitrogen). The isolated RNA is then reverse-transcribed using oligo(dT) primer and Mo-MLV reverse transcriptase (Invitrogen) with DNAse I (Ambion) treatment for 30 min. The one-tenth of the produced cDNA was amplified by PCR using Taq DNA polymerase (Invitrogen) and two reporter sequence-specific primers. The PCR products were fluorescently labeled by primer extension with 6-arboxyfluorescein (6-FAM) 5'-labeled reporter sequence-specific primer (2 min at 95 C, 20 s at 68 C and 10 min at 72 C) and these products were digested with 5U of HpaI (New England Biolabs) for 2h at 37 C. The fragments were purified using Qiaquick PCR columns (Qiagen), analyzed on an ABI 3130xL genetic analyzer (Applied Biosystems) with peak positions identified by using a set of X-rhodamine (ROX)-labeled MapMarker1000 molecular weight standards (BioVentures). The raw capillary electrophoresis data was processed using Attagraph software (Attagene).
In the case of `CNC(=O)[C@H]1O[C@@H](n2cnc3c(NCc4cc(Cl)ccc4OCc4cc(C)no4)ncnc32)[C@H](O)[C@@H]1N`, the compound was classed as inactive. In the case of `C=CCOC(=O)c1ccccc1C(=O)OCC=C`, the AC50 is 26.2 µM (active).

Regarding `CN1CCCC1=O`, the call was inactive. For the compound `COc1cc(/C=C/C(=O)CC(=O)/C=C/c2ccc(O)c(OC)c2)ccc1O`, the concentration at half-maximal activity (AC50) is 54.2 µM (active). As to `CC(C)c1ccc(C(=O)N=C(N)N)cc1S(C)(=O)=O`, the result was inactive. For `C=CCc1ccc(O)c(OC)c1`, the AC50 is 80.2 µM (active).

Take `CC(=O)OC/C=C(\C)CCC=C(C)C`: the result was inactive.

Take `Cc1nc(-c2ccc3c(c2)CCN(CCC2CCC(NC(=O)/C=C/c4ccc(F)cc4)CC2)CC3)no1` (stereo not given): the outcome was inactive. Regarding `O=C(OCCCCCOC(=O)c1ccccc1)c1ccccc1`, the result was inactive. Turning to `CCCCCCCCCCCCCO`, the AC50 was 59.4 µM (active). For the compound `NCCO`, the compound was classed as inactive. Still for that read-out and setting: the same measure for `Cc1ccc(N(C)C)cc1`: “inactive”. For `O=[N+]([O-])C(CO)(CO)CO`, the call was inactive. For the compound `CCOC(=O)C(C)(C)Oc1ccc(Cl)cc1`, the compound was classed as inactive.

In the case of `Cc1cccc(C)c1O`, the call was inactive. Consider `CCCCN(CCCC)CCCC`, for which the outcome was inactive. For `FC(F)(F)C(F)(F)C(F)(F)C(F)(F)C(F)(F)C(F)(F)CCI`, the compound was called inactive. As to `COCCOC[C@H](CC1(C(=O)NC2CCC(C(=O)O)CC2)CCCC1)C(=O)Oc1ccc2c(c1)CCC2` (stereo not given in full), the call was inactive.

On to `Cc1oc(-c2ccccc2)nc1CCOc1cccc2c1ccn2CCC(=O)O`, for which the AC50 was 19.8 µM (active).

For `COc1cc(-c2nc(NC(=O)c3cc4cc(C)cc(C)c4n3CC(=O)O)sc2CCC2CCCCC2)c(OC)cc1Cl`, the AC50 is 3.3 µM (active).

Regarding `CC1=C(/C=C/C(C)=C/C=C/C(C)=C/CO)C(C)(C)CCC1`, the AC50 was 193 µM (active). Turning to `CCCCCCCC=O`, the outcome was inactive. For `NCC1(Cc2noc(=O)[nH]2)CCCCC1`, the call was inactive. With `C[Si]1(C)O[Si](C)(C)O[Si](C)(C)O[Si](C)(C)O1`, the result was inactive. As for `CCCCC(CC)COC(=O)CC(C(=O)OCC(CC)CCCC)S(=O)(=O)O` (stereo not given), the compound was called inactive.

On to `CC(=O)C(C)=CC1C(C)=CCCC1(C)C` (stereo not given), for which the compound was called inactive. As for `CCCCCCCCCCCCCCCC`, the call was inactive. Same read-out and setting: the same measure for `CN1CCN(Cc2cc(-c3ccc4[nH]c(=O)oc4c3)co2)[C@@H](c2ccc(F)cc2)C1`: “inactive”; for `CCCCCCC(=O)OCC`: “inactive”. With `CCOc1ccc2c(c1)C(C)=CC(C)(C)N2`, the AC50 is 69.4 µM (active).

Regarding `Oc1ccc2ccccc2c1N=Nc1ccccc1`, the compound was classed as inactive.

In the case of `CCCCCCCCCCO`, the result was inactive.

For `CCNc1cccc(C)c1`, the compound was classed as inactive. Regarding `NC(=O)Cn1c(=O)cc(CCN2CCN(c3nccc4sccc34)CC2)c2ccc(F)cc21`, the concentration at half-maximal activity (AC50) is 100 µM (active). Consider `NS(=O)(=O)c1cc2c(cc1Cl)NCNS2(=O)=O`, for which the compound was classed as inactive. Still for that read-out and setting: with `Cc1c(C(=O)O)c(O)cc2c1C(=O)c1c(O)c([C@@H]3O[C@H](CO)[C@@H](O)[C@H](O)[C@H]3O)c(O)c(O)c1C2=O` the entry was “inactive”; with `CC1(C)CC(N=C=O)CC(C)(CN=C=O)C1` (stereo not given), “inactive”; with `CC=Cc1ccc(O)c(OC)c1`, “inactive”. Turning to `Nc1ccc2c(c1)C(=O)c1ccccc1C2=O`, the compound was classed as inactive. `O=C(N[C@@H](Cc1ccccc1)[C@@H](O)C(=O)N1C[C@@H](O)[C@@H](O)C1)c1cc2cc(Cl)ccc2[nH]1`: the outcome was inactive.

Broadly, the AC50 is the concentration giving half of the maximal activity seen.
